Assay results taken from PubChem BioAssay.
“And” between values parts separate entries of the source, which are not always exact repeats. Equal entries are not always repeated. For part of these data: Measured potencies and affinities stand elsewhere. Where a structure was tested more than once in an assay, its records may differ in their call. The source made the active and inactive calls. Unless noted, how the calls were made is not given here.

Tests used:
[1] = antimalarial activity against Dd2 strain (AID 2302;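 active means growth inhibition above 50% at the single 2 µM test dose, taken to imply half-maximal potency below 2 µM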;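 further: 0% = DMSO untreated growth and 100% = chloroquine plus artemisinin killed control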); settings: P. falciparum Dd2 in RBCs, LDH growth readout, 72 h; at 2 µM; stronger effect = higher value
[2] = HepG2 cytotoxicity, primary screen, cytotoxicity control for P. falciparum antimalarial project, cell-based, ATP luminescence (AID 2303;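 active means inhibition above 50%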;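 further: 0% = DMSO wells and 100% = digitonin-killed cells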); settings: HepG2 viability, 24-48 h, at 10 µM, stronger effect = higher value
[3] = biological target: L-lactate dehydrogenase (Plasmodium falciparum (isolate CDC / Honduras)) (UniProt Q27743); experiment: PfLDH activity inhibition – cell lysate, 3D7 strain, counter-screen for P. falciparum growth inhibition project (AID 2304);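 further: 0% = vehicle and 100% = reference inhibitor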; settings: P. falciparum 3D7 crude extract, LDH APAD/NBT absorbance; at 2 µM; stronger effect = higher value
Chain of L-lactate dehydrogenase (Plasmodium falciparum (isolate CDC / Honduras)) (Q27743 whole entry, looked up): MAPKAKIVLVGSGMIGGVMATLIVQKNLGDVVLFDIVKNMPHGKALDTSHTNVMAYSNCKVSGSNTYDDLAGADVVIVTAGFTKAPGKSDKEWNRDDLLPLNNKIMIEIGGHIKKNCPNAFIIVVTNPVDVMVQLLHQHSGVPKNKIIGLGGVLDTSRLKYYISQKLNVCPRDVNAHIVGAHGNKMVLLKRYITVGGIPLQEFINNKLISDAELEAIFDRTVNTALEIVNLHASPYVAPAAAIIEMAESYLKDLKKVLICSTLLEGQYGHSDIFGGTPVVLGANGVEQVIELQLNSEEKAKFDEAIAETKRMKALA

[4] = inhibition of 3D7 malaria parasite growth – strain 3D7 (AID 2306);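 further: 0% = DMSO wells and 100% = chloroquine plus artemisinin control wells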; settings: P. falciparum 3D7 erythrocytic growth, LDH absorbance, 72 h; at 2 µM; stronger effect = higher value
[5] = biological target: Calcium-dependent protein kinase 1 (Plasmodium falciparum (isolate 3D7)) (UniProt P62344); experiment: PfCDPK1 kinase inhibitors, biochemical, TCAMS library (AID 1159585; cut-off not given, nearly all actives have IC50 up to about 0.98 µM;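 further: inhibitors leave more ATP so luminescence rises with inhibition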); settings: recombinant PfCDPK1, Kinase-Glo ATP depletion luminescence
Chain of Calcium-dependent protein kinase 1 (Plasmodium falciparum (isolate 3D7)) (P62344 whole entry, looked up): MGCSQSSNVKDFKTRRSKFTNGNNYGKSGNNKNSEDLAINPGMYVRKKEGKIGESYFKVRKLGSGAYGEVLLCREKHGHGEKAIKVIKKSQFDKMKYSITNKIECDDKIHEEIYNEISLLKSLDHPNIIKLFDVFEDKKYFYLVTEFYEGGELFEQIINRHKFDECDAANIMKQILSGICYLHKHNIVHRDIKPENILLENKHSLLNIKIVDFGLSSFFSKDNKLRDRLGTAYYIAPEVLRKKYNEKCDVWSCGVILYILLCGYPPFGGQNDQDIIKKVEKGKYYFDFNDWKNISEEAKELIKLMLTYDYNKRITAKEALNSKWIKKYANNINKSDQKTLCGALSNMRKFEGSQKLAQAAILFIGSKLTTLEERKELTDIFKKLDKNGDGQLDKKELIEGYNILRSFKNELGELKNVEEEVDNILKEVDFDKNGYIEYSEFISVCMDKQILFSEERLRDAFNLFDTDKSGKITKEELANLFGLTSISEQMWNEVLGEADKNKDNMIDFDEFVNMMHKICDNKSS

[6] = biological target: Plasmodium falciparum protein kinase 6 (PK6, PF3D7_1337100) (UniProt Q8IDW1); experiment: PfPK6 kinase inhibitors, biochemical, TCAMS library (AID 1159586); settings: recombinant PfPK6, Kinase-Glo ATP depletion luminescence
Chain of Plasmodium falciparum protein kinase 6 (PK6, PF3D7_1337100) (Q8IDW1 1-305): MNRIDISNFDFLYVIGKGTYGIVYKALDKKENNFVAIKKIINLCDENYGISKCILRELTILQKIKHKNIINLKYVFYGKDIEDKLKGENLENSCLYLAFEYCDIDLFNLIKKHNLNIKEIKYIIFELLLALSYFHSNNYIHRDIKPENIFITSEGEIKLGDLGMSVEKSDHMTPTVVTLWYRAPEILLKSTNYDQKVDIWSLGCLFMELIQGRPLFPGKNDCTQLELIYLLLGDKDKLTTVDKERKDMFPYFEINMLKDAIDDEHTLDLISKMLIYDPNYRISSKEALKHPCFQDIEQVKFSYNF

[7] = biological target: Protein kinase 7 (PK7), Plasmodium falciparum 3D7 (PF3D7_0213400) (UniProt Q7YTF7); experiment: inhibition of Plasmodium PK7 catalytic activity – biochemical, TCAMS antimalarial set, Kinase-Glo luminescence (AID 1159587); settings: recombinant PfPK7, Kinase-Glo ATP depletion luminescence
Chain of Protein kinase 7 (PK7), Plasmodium falciparum 3D7 (PF3D7_0213400) (Q7YTF7 1-343): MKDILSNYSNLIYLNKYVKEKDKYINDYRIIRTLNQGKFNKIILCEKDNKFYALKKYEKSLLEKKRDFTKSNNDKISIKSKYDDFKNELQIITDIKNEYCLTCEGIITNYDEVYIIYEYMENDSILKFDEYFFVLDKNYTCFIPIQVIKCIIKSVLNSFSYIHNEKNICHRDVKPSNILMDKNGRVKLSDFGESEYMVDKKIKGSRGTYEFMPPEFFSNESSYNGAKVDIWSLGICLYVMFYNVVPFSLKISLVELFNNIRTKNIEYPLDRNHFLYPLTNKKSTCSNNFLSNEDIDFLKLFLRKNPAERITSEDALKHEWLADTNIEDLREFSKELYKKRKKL

[8] = biological target: Calcium-dependent protein kinase 4 (Plasmodium falciparum (isolate 3D7)) (UniProt Q8IBS5); experiment: PfCDPK4 kinase inhibitors, biochemical, TCAMS library (AID 1159588; cut-off not given, nearly all actives have IC50 up to about 0.91 µM); settings: recombinant PfCDPK4, Kinase-Glo ATP depletion luminescence
Chain of Calcium-dependent protein kinase 4 (Plasmodium falciparum (isolate 3D7)) (Q8IBS5 whole entry, looked up): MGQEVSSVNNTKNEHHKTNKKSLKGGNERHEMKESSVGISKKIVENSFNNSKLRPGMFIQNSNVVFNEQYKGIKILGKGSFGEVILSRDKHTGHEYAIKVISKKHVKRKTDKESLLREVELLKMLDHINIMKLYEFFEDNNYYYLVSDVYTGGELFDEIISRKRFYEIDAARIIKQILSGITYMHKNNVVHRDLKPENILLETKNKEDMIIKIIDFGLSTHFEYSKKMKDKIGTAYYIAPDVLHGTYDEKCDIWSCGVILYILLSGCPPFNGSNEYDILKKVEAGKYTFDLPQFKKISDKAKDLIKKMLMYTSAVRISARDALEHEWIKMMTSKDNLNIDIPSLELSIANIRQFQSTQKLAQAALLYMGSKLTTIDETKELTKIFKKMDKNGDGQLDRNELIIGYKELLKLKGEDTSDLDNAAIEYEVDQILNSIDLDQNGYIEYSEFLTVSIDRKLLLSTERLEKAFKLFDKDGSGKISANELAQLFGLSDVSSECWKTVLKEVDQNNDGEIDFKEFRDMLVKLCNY

SMILES	growth inhibition [1]	inhibition [2]	inhibition [3]	growth inhibition [4]	outcome [5]	outcome [6]	outcome [7]	outcome [8]
COC(=O)c1ccc(CC(C)NCC(O)c2ccc3ccc4ccccc4c3c2)cc1 (configuration not stated)	97% (active)	21% (inactive)	-2% (inactive)	100% (active)	inactive	inactive	inactive	inactive
C#CCN1CCC2=C(C1)c1c(O)cc(C(C)CCCc3ccc(F)cc3)cc1OC2(C)C (configuration not stated)	90% (active)	1% (inactive)	5% (inactive)	98% (active)	inactive	inactive	inactive	inactive
C/C=C1\CN2CC[C@H]1C[C@@H]2[C@@H](O)c1ccnc2ccc(O)cc12	-1% (inactive)	-10% (inactive)	-4% (inactive)	98% (active)	inactive	inactive	inactive	inactive
O=C(NC1CCC(CN2CCC(c3c[nH]c4ccccc34)CC2)CC1)[C@H]1Cc2ccccc2CN1 (some centres not stated)	35% (inactive)	29% (inactive)	3% (inactive)	89% (active)	inactive	inactive	inactive	inactive
O=C(NC1CCC(CN2CCC(c3c[nH]c4ccccc34)CC2)CC1)c1[nH]c(=O)[nH]c(=O)c1F (configuration not stated)	59% (active)	5% (inactive)	-2% (inactive)	99% (active)	inactive	inactive	inactive	inactive
O=C(C=Cc1ccccc1O)N1CCC(CN2CCC(c3c[nH]c4ccccc34)CC2)CC1	43% (inactive)	27% (inactive)	-1% (inactive)	98% (active)	inactive	inactive	inactive	inactive
CNCCCCCCOc1ccc(CC(C)NCC(O)c2cccc(C(F)(F)F)c2)cc1 (configuration not stated)	79% (active)	99% (active)	3% (inactive)	101% (active)	inactive	inactive	inactive	inactive
O=C(CC1CCCC1)N(CC1CCN(Cc2ccc(C(F)(F)F)cc2)CC1)c1ccc(N2CCOCC2)c(F)c1	97% (active)	10% (inactive)	-1% (inactive)	92% (active)	inactive	inactive	inactive	inactive
O=C(/C=C/c1ccc(Cl)c(Cl)c1)N1CCC(CN2CCC(c3c(-c4ccccc4)[nH]c4ccccc34)CC2)CC1	99% (active)	43% (inactive)	-8% (inactive)	101% (active)	inactive	inactive	inactive	inactive
Oc1cc2c(cc1CN1CCN(Cc3ccccc3)CC1)CCC2	92% (active)	1% (inactive)	0% (inactive)	98% (active)	inactive	inactive	inactive	inactive
Cc1ccc(CC(C)NCC(O)c2cccc(C#N)c2)cc1 (configuration not stated)	86% (active)	2% (inactive)	-2% (inactive)	94% (active)	inactive	inactive	inactive	inactive
COC(=O)/C=C/c1ccc(CC(C)NCC(O)c2cccc(Br)c2)cc1 (configuration not stated)	93% (active)	2% (inactive)	5% (inactive)	97% (active)	inactive	inactive	inactive	inactive
CCCCc1ccc2[nH]cc(C3=CCN(C)CC3)c2c1Br	94% (active)	37% (inactive)	-5% (inactive)	94% (active)	inactive	inactive	inactive	inactive
O=C(NC1CCC(CN2CCC(c3c[nH]c4ccccc34)CC2)CC1)c1csc(-c2cccc(Cl)c2Cl)n1 (configuration not stated)	41% (inactive)	34% (inactive)	-3% (inactive)	99% (active)	inactive	inactive	inactive	inactive
C=Cc1cc(OC)c2c(c1)c(=O)oc1c2cc(OC)c2c(O)ccc([C@H]3O[C@H]([C@@H](C)O)[C@H](O)[C@H]3O)c21	41% (inactive)	33% (inactive)	0% (inactive)	95% (active)	inactive	inactive	inactive	inactive
COc1coc(C(=O)NC2CCN(CC3(c4ccc(Cl)cc4)CCC3)CC2)c1OC	96% (active)	2% (inactive)	-3% (inactive)	96% (active)	inactive	inactive	inactive	inactive
CC[C@H]1CN2CC[C@@H]1C[C@H]2[C@H](O)c1ccnc2ccc(Cl)cc12	98% (active)	-3% (inactive)	2% (inactive)	100% (active)	inactive	inactive	inactive	inactive
Cc1c(C)c2c(c(C)c1O)CC[C@](C)(C(=O)NC1CCC(CN3CCC(c4c[nH]c5ccccc45)CC3)CC1)O2 (some centres not stated)	98% (active) and 48% (inactive)	24% (inactive) and 27% (inactive)	-2% (inactive) and 1% (inactive)	96% (active) and 85% (active)	inactive	inactive	inactive	inactive
CN1CC=C(c2c[nH]c3ccc(Br)cc23)CC1	80% (active)	-3% (inactive)	1% (inactive)	88% (active)	inactive	inactive	inactive	inactive
COc1ccc(OC)c(C(O)CNC(C)C)c1 (configuration not stated)	-2% (inactive)	3% (inactive)	-9% (inactive)	96% (active)	inactive	inactive	inactive	inactive

SMILES	growth inhibition [1]	inhibition [2]	inhibition [3]	growth inhibition [4]	outcome [5]	outcome [6]	outcome [7]	outcome [8]
COc1cccc(C2(NC[C@@H](O)[C@H](Cc3ccccc3)NC(=O)c3ccccc3)CCCCC2)c1	67% (active)	14% (inactive)	-2% (inactive)	97% (active)	inactive	inactive	inactive	inactive
Cc1[nH]c2ccccc2c1C1=CCN(CCN2CCOc3c(Br)cccc3C2=O)CC1	76% (active)	15% (inactive)	-3% (inactive)	97% (active)	inactive	inactive	inactive	inactive
CN1CC=C(c2c[nH]c3ccc(Oc4ccccc4)cc23)CC1	98% (active)	40% (inactive)	-7% (inactive)	98% (active)	inactive	inactive	inactive	inactive
c1ccc(C(OCCC2CCN(Cc3cccnc3)CC2)c2ccccc2)cc1	98% (active)	12% (inactive)	5% (inactive)	99% (active)	inactive	inactive	inactive	inactive
CC[C@H]1CN2CC[C@H]1C[C@H]2[C@H](O)c1ccnc2ccc(O)cc12	2% (inactive)	11% (inactive)	-3% (inactive)	99% (active)	inactive	inactive	inactive	inactive
O=C(/C=C/c1ccc(Cl)c(Cl)c1)N1CCC(CN2CCC(c3c[nH]c4cc(C(F)(F)F)ccc34)CC2)CC1	38% (inactive)	6% (inactive)	-5% (inactive)	99% (active)	inactive	inactive	inactive	inactive
CCOc1ccc(Br)cc1/C=C/C(=O)Nc1ccc2c(c1)[C@@H]1CC[C@H]2N1C	26% (inactive)	60% (active)	-2% (inactive)	89% (active)	inactive	inactive	inactive	inactive
CC(=O)C1(c2ccccc2)CCN(CCC2(c3ccc(Cl)c(Cl)c3)CN(C(=O)c3cccc(Cl)c3)CCO2)CC1 (configuration not stated)	61% (active)	37% (inactive)	-3% (inactive)	90% (active)	inactive	inactive	inactive	inactive
NC(=O)c1ccc2[nH]cc(C3CCN(CC4CCC(NC(=O)/C=C/c5ccc(Cl)c(Cl)c5)CC4)CC3)c2c1 (configuration not stated)	26% (inactive) and 32% (inactive)	11% (inactive) and -1% (inactive)	5% (inactive) and -8% (inactive)	101% (active) and 100% (active)	inactive	inactive	inactive	inactive
Cc1cccc2[nH]cc(C3CCN(CC4CCC(NC(=O)/C=C/c5ccc(Cl)c(Cl)c5)CC4)CC3)c12 (configuration not stated)	97% (active)	88% (active)	-4% (inactive)	101% (active)	inactive	inactive	inactive	inactive
Cc1cc(CN2CCN(CCOC(c3ccccc3)c3ccccc3)CC2)ccc1O	96% (active)	9% (inactive)	-1% (inactive)	97% (active)	inactive	inactive	inactive	inactive
Cc1c(C)c2c(c(C)c1O)CC[C@@](C)(C(=O)NC1CCC(CN3CCC(c4c[nH]c5ccccc45)CC3)CC1)O2 (some centres not stated)	57% (active)	29% (inactive)	-2% (inactive)	92% (active)	inactive	inactive	inactive	inactive
CC(=O)N(Cc1ccc(-c2ccc(CNCCc3ccccc3)cc2)cc1)C1CCN(Cc2ccccc2)CC1	15% (inactive)	45% (inactive)	-2% (inactive)	95% (active)	inactive	inactive	inactive	inactive
O=C(/C=C/c1ccc(Cl)c(Cl)c1)N1CCC(CN2CC[C@H](c3c[nH]c4ccccc34)[C@@H](O)C2)CC1	14% (inactive)	37% (inactive)	-7% (inactive)	99% (active)	inactive	inactive	inactive	inactive
CC(C)/C(=C(/F)CN1C(=O)C(NC(=O)c2cc3ccccc3[nH]2)C(=O)N(c2ccccc2)c2ccccc21)c1ccccc1 (configuration not stated)	82% (active)	7% (inactive)	-2% (inactive)	98% (active)	inactive	inactive	inactive	inactive
O=C(/C=C/c1ccc(Cl)c(Cl)c1)N(Cc1ccccc1)C1CCC(CN2CCC(c3c[nH]c4ccccc34)CC2)CC1 (configuration not stated)	59% (active)	37% (inactive)	-6% (inactive)	101% (active)	inactive	inactive	inactive	inactive
Cc1ccc(CC(C)NCC(O)c2cccc(Cl)c2)cc1 (configuration not stated)	64% (active)	-4% (inactive)	-1% (inactive)	93% (active)	inactive	inactive	inactive	inactive
CCC1(C)CC(CCNCc2ccccc2O)(c2ccc(F)cc2)CCO1 (configuration not stated)	32% (inactive)	20% (inactive)	6% (inactive)	98% (active)	inactive	inactive	inactive	inactive
Cc1ccccc1CNCC(O)c1cccc(C(F)(F)F)c1 (configuration not stated)	77% (active)	5% (inactive)	-4% (inactive)	99% (active)	inactive	inactive	inactive	inactive
